According to PubChem BioAssay (NCATS):
Inconclusive results are not listed. Where a call stands in place of a potency, no number is given. Active and inactive are the calls of the source. Unless noted, calls follow the shape of the dose curve; as a rule, active = well fitted curve in the direction sought with a large enough effect; inconclusive = small, poorly fitted or top-dose-only effect, or another doubt; inactive = no such curve, though single readings can be large; an effect the other way counts as inactive or inconclusive.

Tests used:
[1] = HTS Assay for Allosteric Antagonists of the Human D2 Dopamine Receptor: Hit Validation in HTRF (AID 624455);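 also: stable D1 dopamine receptor cell line scored for blocking the D1 response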
Procedure, shortened: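 Signal from an HTRF read-out in D1-expressing stable cells gave hit activity as inhibition of the D1 response.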

[2] = qHTS assay for small molecule agonists of the antioxidant response element (ARE) signaling pathway (AID 651741; active = well fitted activation curve with a large enough effect in the signal ratio; the % refers to the signal ratio)
Procedure, shortened: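 HepG2 ARE-bla cells plated at 2,000 cells/well and incubated 5 h at 37 C/5% CO2 received 23 nL compound in DMSO. After 16 h at 37 C, LiveBLAzer B/G FRET substrate was applied for 2 h at room temperature and fluorescence read.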

[3] = qHTS assay for small molecule activators of the p53 signaling pathway (AID 651743; active = well fitted activation curve with a large enough effect in the signal ratio, not every such curve was filed as active; the % refers to the signal ratio); details: HCT-116 p53RE-bla, beta-lactamase FRET ratio, 16 h; activation: stronger effect = higher value
Procedure, shortened: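 HCT-116 p53RE-bla, 4,000 cells/well; 5 h settle; cpd/DMSO 16 h, 37 C; LiveBLAzer B/G 2 h RT; fluorescence intensity.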

[4] = Cytotoxicity counterscreen for NFkB agonists and antagonists (AID 624476);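 also: cells exposed to compound for 48 hours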; also: potency is read from the fitted curve at half-maximal effect
[5] = qHTS Assay for Identification of Small Molecule Agonists for NFkB Signaling Pathway. (AID 624478);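 also: compounds tested together with TNF alpha at its EC50 of 10 pM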
Procedure, shortened: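 Cells carrying an NFkB response element-driven beta-lactamase gene are co-treated with compound and 10 pM TNF alpha for 5 h, and reporter activity is then read as 460 and 530 nm fluorescence.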

[6] = qHTS Assay for Identification of Small Molecule Antagonists for NFkB Signaling Pathway. (AID 624479; calls by dose curve;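 also: pathway stimulated with TNF alpha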; also: potency is read from the fitted curve at half-maximal effect)
[7] = Cell Proliferation Assay against the TMD8 Cell Line (AID 651645); details: TMD8 DLBCL cell line proliferation/viability; at 46.1 µM (top of the series) unless noted;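 also: cells exposed to compound for 48 h before reading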
Procedure, shortened: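 TMD8 cells, 500/well in RPMI with 5% FBS, dosed immediately and grown 48 h at 37 C, 5% CO2. CellTiter-Glo luminescence normalised to DMSO 100% and 9.2 uM bortezomib (final) 0%.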

[8] = Cell Proliferation Assay against the HBL1 Cell Line (AID 651646); details: HBL1 DLBCL cells; at 46.1 µM (top of the series) unless noted;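 also: cells exposed to compound for 48 h before reading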
Procedure, shortened: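 HBL1 ABC DLBCL cells, 500/well in RPMI with 5% FBS, treated for 48 h at 37C. Viability read by CellTiter-Glo luminescence, normalized to DMSO as 100% and 9.2 uM bortezomib as 0%.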

[9] = Cell Proliferation Assay against the TMD8 Cell Line (Caspase readout at 16 hrs) (AID 651712)
Procedure, shortened: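 TMD8 cells in RPMI with 5% FBS were treated with compound for 16 h at 37 C, then caspase 3/7 activation was read by Caspase-Glo luminescence. Percent activity was scaled to DMSO (0%) and 9.2 uM bortezomib final (100%).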

[10] = Cell Proliferation Assay against the TMD8 Cell Line (Caspase readout at 8 hrs) (AID 651713)
Procedure, shortened: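 Percent activity derived from Caspase-Glo signal, DMSO set to 0% and bortezomib (9.2 uM final) to 100%. TMD8 cells were exposed to compound for 8 h in RPMI with 5% FBS.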

SMILES	Potency [1]	Potency [2]	activation [3]	Potency [4]	outcome [5]	Potency [6]	viability (% of control) [7]	viability, percent of control [8]	Potency [9]	Potency [10]
NS(=O)(=O)c1cc2c(cc1Cl)NC=NS2(=O)=O	inactive	inactive	-2.13% (inactive)	–	–	–	–	–	–	–
Fc1ccc(Cl)cc1-c1nc(Nc2ccncc2)c2nccnc2n1	–	–	–	inactive	inactive	inactive	98.1%	93.2%	inactive	inactive
Cc1ccccc1C(OCCN(C)C)c1ccccc1 (stereo not drawn)	inactive	inactive	-4.64% (inactive)	–	–	–	–	–	–	–
Nc1ncnc2nc(-c3ccc(N4CCOCC4)nc3)cc(-c3cccc(Br)c3)c12	inactive	–	–	inactive	inactive	–	74.7%	66.5%	–	–
COCC(=O)NCC=Cc1ccc2ncnc(Nc3ccc(Oc4ccc(C)nc4)c(C)c3)c2c1	–	–	–	26.4 µM (active)	inactive	10.6 µM (active)	28.1%	41.4%	inactive	–
Nc1nc2[nH]cc(CCc3ccc(C(=O)N[C@@H](CCC(=O)O)C(=O)O)cc3)c2c(=O)[nH]1	–	–	–	inactive	inactive	inactive	40%	74.6%	inactive	inactive
CC[C@@H](C)[C@H](NC(=O)[C@H](CC1CCCCC1)NC(=O)c1ccno1)C(=O)N1CCC2(CCc3ccccc32)CC1	–	–	–	inactive	inactive	inactive	62.6%	65.5%	inactive	inactive
CCc1cncnc1N1CCN(Cc2nc3ccc(C(F)(F)F)cc3[nH]2)CC1	–	–	–	inactive	inactive	inactive	56.3%	82.4%	–	inactive
O=c1[nH]c(-c2ccc(C(F)(F)F)cc2)nc2c1CSCC2	–	–	–	inactive	inactive	inactive	82.1%	105%	inactive	inactive
COc1ccc2c3n(c(=NC(=O)c4cccnc4)nc2c1OC)CCN3	–	–	–	1.87 µM (active)	inactive	inactive	22.1%	39.3%	inactive	inactive
Clc1ccc(Nc2nnc(Cc3ccncc3)c3ccccc23)cc1	–	–	–	inactive	inactive	inactive	90.1%	66.3%	–	inactive
Cc1cc(Nc2nc(N[C@@H](C)c3ncc(F)cn3)ncc2Cl)n[nH]1	–	–	–	inactive	inactive	inactive	105%	138%	inactive	inactive
C[C@@H]1CN(Cc2ccc(F)cc2)[C@@H](C)CN1C(=O)c1cc2c(C(=O)C(=O)N(C)C)cn(C)c2cc1Cl	–	–	–	inactive	inactive	inactive	61.8%	78.3%	–	inactive
CC(=O)NC(C)c1ccc(Oc2ccc(OC(C)C)cc2)cc1 (stereo not drawn)	–	–	–	inactive	inactive	inactive	–	62.8%	inactive	inactive
CS(=O)(=O)c1ccc(C(=O)Nc2ccc(Cl)c(-c3ccccn3)c2)c(Cl)c1	–	–	–	inactive	inactive	inactive	93.4%	99.4%	inactive	inactive
CC1(C)Cc2c(-c3ccccc3)c(-c3ccc(Cl)cc3)c(CC(=O)O)n2C1	–	–	–	20.9 µM (active)	inactive	21.1 µM (active)	–	35.6%	–	–
CCOC(=O)N[C@@H]1CC[C@@H]2[C@@H](C1)C[C@H]1C(=O)O[C@H](C)[C@H]1[C@@H]2C=Cc1ccc(-c2cccc(F)c2)cn1	–	–	–	inactive	inactive	inactive	42.8%	–	–	inactive
CCCc1nc2c(C)cc(-c3nc4ccccc4n3C)cc2n1Cc1ccc(-c2ccccc2C(=O)O)cc1	–	–	–	inactive	inactive	inactive	71.5%	70.6%	inactive	inactive
N#CC[C@H](C1CCCC1)n1cc(-c2ncnc3[nH]ccc23)cn1	–	–	–	inactive	inactive	16.8 µM (active)	33.1%	65.7%	inactive	inactive
Cc1cc(-c2nnc3n2CCCCC3)c(C)n1-c1ccc(F)cc1	–	–	–	inactive	inactive	inactive	6.21%	4.79%	–	inactive
OC[C@H](Cc1ccccc1)Nc1nc(Oc2ccc3c(c2)CCC3)nc2c1ncn2Cc1ccc(-c2ccccc2)cc1	–	–	–	inactive	inactive	inactive	–	35.2%	–	–
C[C@]12CC[C@H](O)CC1=CC[C@@H]1[C@H]2CC[C@]2(C)C(c3cccnc3)=CC[C@H]12	–	–	–	inactive	inactive	inactive	29.5%	52.7%	–	inactive
CCN(CCCO)CCCOc1ccc2c(Nc3cc(CC(=O)Nc4cccc(F)c4)[nH]n3)ncnc2c1	–	–	–	inactive	inactive	inactive	42.6%	67.6%	inactive	inactive
COc1ccc(-c2ccc3c(N4CCOCC4)nc(N4C[C@@H](C)O[C@@H](C)C4)nc3n2)cc1CO	–	–	–	inactive	inactive	inactive	29.5%	57.7%	–	inactive
O=C(c1cc(Cc2n[nH]c(=O)c3ccccc23)ccc1F)N1CCN(C(=O)C2CC2)CC1	–	–	–	inactive	inactive	inactive	58.9%	64.8%	–	inactive
